Marburg entry: Marburg virus entry inhibition; Potency, µM (series often up to 49.2 µM), for the others: at the highest dose activity change, negative = inhibition, actives largely listed as inhibitors; 6.5% of 18,000 active; Marburg virus pseudotype entry/binding inhibition, cell-based
LASV entry inh: inhibitors of Lassa virus binding or entry into cells | Lassa virus pseudotyped entry inhibition, cell-based qHTS | Potency, µM (series often up to 49.2 µM), for the others: at the top dose activity change, negative = inhibition, usual class: inhibitors | 4.1% of 18,000 active | AID 720533
Numbers without * were called inactive; ? = inconclusive; · = no result shown; ! = not confirmed by another sample; [ ] = remark or other dose. Most compounds without a hit are left out; they make up all but 8% or so of the library. Calls come from the whole dose curve; tested in HEK293 cells. % is set by controls: 0 for no effect and ±100 for the full control effect; potency is the fitted concentration of half-maximal effect.

SMILES	Marburg entry	LASV entry inh
C#CCN1C(=O)CC[C@@]23C1=NC(C(=O)OC)=C(C(=O)OC)[C@@H]2N(Cc1ccccc1)c1ccccc13	-20%[8.59 µM]	-23%[8.59 µM]
c1ccc2c(c1)SCc1c-2[nH]c2ccccc12	11µM*	?
Cc1cccc(CNc2nc(-c3cccc(NS(C)(=O)=O)c3)nc3ccccc23)c1	?	-25%
COc1cc(CN2CCOc3ccc(CN4CCN(CCO)CC4)cc3C2)ccc1F	3%	14%
CO[C@H]1C[C@@H]2CC[C@@H](C)[C@@](O)(O2)C(=O)C(=O)N2CCCC[C@H]2C(=O)O[C@H]([C@H](C)C[C@@H]2CC[C@@H](OCCO)[C@H](OC)C2)CC(=O)[C@H](C)/C=C(\C)[C@@H](O)[C@@H](OC)C(=O)[C@H](C)C[C@H](C)/C=C/C=C/C=C/1C	?	25µM*
CC(=O)Nc1c(N)[nH]c(=O)n(C)c1=O	-3%	4%
C=CC[C@@H]1C=C[C@H](ON=C(C)CCN2CCc3nc(CC)c(CC)cc3C2)[C@H](CO)O1	?	-29%[8.59 µM]
CN(C(=O)Cc1ccccc1)[C@H](CN1CCCC1)c1ccccc1	?	-2%
CCOC(=O)OC[C@H]1O[C@H](c2ccc(C(C)=O)cc2)C=C[C@H]1Oc1ccc(-c2ccccc2)cc1	3%[8.59 µM]	·
CC(=O)OC[C@H]1O[C@H](C#Cc2ccccc2)C=C[C@H]1O	-3%[8.59 µM]	5%[8.59 µM]
Cc1scc2c1N(C(=O)CN1CCN(C)CC1)c1ccccc1NC2=O	-3%	2%
CCCCC/C=C\C/C=C\C/C=C\C/C=C\CCCC(=O)NCCO	9%	3%
COC1=C[C@H](C(=O)NCCOC(C)=O)[C@@]2(C)Cc3ccccc3[C@@H]2CC1=O	-10%[8.59 µM]	-15%[8.59 µM]
COC(=O)C1=C(C)N(Cc2ccccc2)C(=NCCc2ccc(O)cc2)NC1c1ccc(Br)cc1 (stereo unspecified)	2%[8.59 µM]	-24%[8.59 µM]
C[C@@H]1O[C@H](O[C@@H]2CC[C@@]3(C=O)[C@H]4CC[C@@]5(C)[C@@H](C6=CC(=O)OC6)CC[C@@]5(O)[C@@H]4CC[C@]3(O)C2)C[C@H](O)[C@@H]1O	3.5µM*	3.5µM*
COc1ccc2cc1Oc1ccc(cc1)C[C@H]1c3cc(c(OC)cc3CCN1C)Oc1c(OC)c(OC)cc3c1[C@H](C2)N(C)CC3	3.5µM*	13µM*
N#CCCCS(=O)(=O)c1nnnn1-c1ccccc1	?	24%[8.59 µM]
CC(=O)OC1CCC23C(=O)OC45CCC(C6=CC(=O)OC6)C4(C)CCC2C5CCC3(O)C1 (stereo unspecified)	0.56µM*	1.3µM*
CC(=O)N[C@H]1C(O[C@@H]2O[C@H](C[C@@H](O)[C@H]3O[C@@H](N4CCC(=O)NC4=O)[C@H](O)[C@@H]3O)[C@H](O)[C@H](O)[C@H]2NC(=O)/C=C/CCCCCCCCCCC(C)C)OC(CO)[C@@H](O)[C@@H]1O (stereo partly specified)	4.5µM*	?
CN1CCN(Cc2ccc(-c3cc4ncnc(Nc5ccc(OCc6cccc(F)c6)c(Cl)c5)c4s3)o2)CC1	10µM*	?
C[C@H](CSC(=O)c1ccccc1)C(=O)N1C[C@@H](Sc2ccccc2)C[C@H]1C(=O)O	13%	-8%
CCCCN(CCCC)CCCOC(=O)c1ccc(N)cc1	22µM*!	?
OC[C@H]1O[C@@H](n2cnc3c(=S)nc[nH]c32)[C@H](O)[C@@H]1O	7.9µM*	6.3µM*
CCc1cc2c(nc1CC)CCN(CCC(C)=NO[C@@H](C)CN1CCCc3nc(C)c(C)cc31)C2	-24%[8.59 µM]	-10%[8.59 µM]
COc1cc(CNC(=O)CCCC/C=C/C(C)C)ccc1O	7%	25µM*!
SMILES	Marburg entry	LASV entry inh
COC1C=CC23c4cc5c(cc4CN(CC2O)C3C1)OCO5 (stereo unspecified)	2.2µM*	7.1µM*
CCC1CN2CCC1CC2[C@@H](Oc1cc2ccccc2c2ccccc12)c1ccnc2ccc(O)cc12 (stereo partly specified)	42%[8.59 µM]	0%[8.59 µM]
C=C(C)C1CC23C(=O)[C@]4(C(=O)c5ccccc5)C[C@@]5(C)CCC(CC2C1(C)C)(C4=O)[C@@]35OC (stereo partly specified)	9%[8.59 µM]	-2%[8.59 µM]
CC(C)C1C(=O)N(Cc2cn(CC3CCCCC3)nn2)CCS(=O)(=O)N1Cc1ccc(-c2ccc(Cl)nc2)cc1 (stereo unspecified)	?	11%
N[C@H](C(=O)O)c1ccc(O)c(C(=O)O)c1	11%	-3%
COC(=O)CC=C1c2ccccc2OC[C@@H](OC)[C@H]1C	2%[8.59 µM]	-25%[8.59 µM]
N#CC(C#N)=C(N)/C(C#N)=C/c1cc(O)c(O)c(O)c1	-11%	-4%
CC1(C)O[C@@H](C(O)(c2cc(C(F)(F)F)cc(C(F)(F)F)c2)c2cc(C(F)(F)F)cc(C(F)(F)F)c2)[C@H](C(O)(c2cc(C(F)(F)F)cc(C(F)(F)F)c2)c2cc(C(F)(F)F)cc(C(F)(F)F)c2)O1	-9%[8.59 µM]	-3%[8.59 µM]
Cc1ccccc1C(=O)N1CCc2c(cnc(C)c2CNC(=O)c2ccc3c(c2)OCO3)C1	-15%	-7%
C=C1c2cccc(C(F)(F)F)c2O[C@H](C(=O)OCC)[C@@H]1CCC(C)C	-12%	4%
CSCC[C@@H]1NC(=O)[C@@H](NC(=O)[C@H](CCCNC(=N)N)NC(=O)[C@H](CC(C)C)NC(=O)[C@H](CCSC)NC(=O)[C@H](CC(=O)O)NC(=O)[C@H](Cc2ccccc2)NC(=O)[C@@H](N)CC(=O)O)CSSC[C@@H](C(=O)N[C@@H](Cc2c[nH]c3ccccc23)C(=O)N[C@@H](CCC(N)=O)C(=O)N[C@H](C(=O)O)C(C)C)NC(=O)[C@@H]2CCCN2C(=O)[C@H](CCCNC(=N)N)NC(=O)[C@H](Cc2ccc(O)cc2)NC(=O)[C@H](C(C)C)NC(=O)[C@H](CCCNC(=N)N)NC(=O)CNC(=O)[C@H](CC(C)C)NC1=O	7%	6%
COc1ccc(CCN(C)CCc2ccc(OC)c(OC)c2)cc1OC	-29%	-13%
CC(C)NCC(O)COc1cccc2ccccc12 (stereo unspecified)	20µM*	?
CCOC(=O)CN1C(=O)NC(c2ccc(Br)cc2)C(C(=O)OC)=C1C (stereo unspecified)	-10%[8.59 µM]	-4%[8.59 µM]
C[C@]12C[C@@](C)(C=C1C=Cc1ccccc1)C(=O)C[C@H]2c1ccccc1	3%[8.59 µM]	0%[8.59 µM]
COc1ccc(CNc2nc(-c3ccoc3)nc3ccccc23)c(OC)c1	-25%	-9%
N#Cc1ccc2c(c1)N(CCCN1CCC(O)CC1)c1ccccc1S2	20µM*	-9%
CCOC(=O)CN1C(=O)[C@]2(OCCC=C[C@@H]2C)c2ccccc21	1%[8.59 µM]	11%[8.59 µM]
COc1ccc(O[C@H]2C=C[C@@H](c3ccccc3)O[C@H]2COC(=O)CCC(C)=NOCC[C@@H]2C=C[C@H](OC(C)=O)[C@@H](COC(C)=O)O2)cc1	33%[8.59 µM]	5%[8.59 µM]
O=[N+]([O-])c1ccc(/C=N\O)o1	16%	-2%
CCCN(CCC)C1CCc2cccc(O)c2C1 (stereo unspecified)	22µM*	32µM*
COCC(=O)Nc1cc(C(=O)N2CCN(C)C(c3ccccc3)C2)c2c(c1)nc(-c1ccncc1)n2C (stereo unspecified)	16%	-4%
CCOC(=O)NN=Cc1ccccc1-c1cc(OC)ccc1OC	-4%[8.59 µM]	-18%[8.59 µM]
C=CC1CC2C=CCOP(=O)(O1)O2 (stereo unspecified)	?	-12%
C=CCNP1(=O)O[C@H](C=C)C[C@H](C=C)O1 (stereo partly specified)	-14%	1%
SMILES	Marburg entry	LASV entry inh
COC(=O)[C@]1(C=C2c3ccccc3C[C@H](OC)[C@@H]2C)[C@@H]2CC=C[C@@H]21	-8%[8.59 µM]	-6%[8.59 µM]
CN1CCN(CCC(=O)N2c3ccccc3Sc3ccc(C(F)(F)F)cc32)CC1	16µM*	?
COc1cccc2c1C(=O)c1c(O)c3c(c(O)c1C2=O)C[C@](O)(C(C)=O)C[C@H]3O[C@@H]1C[C@H](N)[C@H](O)[C@H](C)O1	?	1µM*
CNc1ncnc2c1ncn2[C@@H]1O[C@H](CO)[C@@H](O)[C@@H]1O	7%[17.8 µM]	-13%[17.8 µM]
CN(CCO)C(=O)c1cn(C2CCN(Cc3ccc4ccccc4c3)CC2)nn1	-29%	-4%
COC1=C[C@@H](C(=O)N[C@H]2CCCC[C@H]2NC(C)=O)[C@@H](C)[C@H](c2ccccc2)CC1=O	-13%[8.59 µM]	?
CCC(=O)c1ccc2c(c1)N(CCCN1CCN(CCO)CC1)c1ccccc1S2	10µM*	14µM*
COC(=O)N[C@@H](c1cccs1)C(C(C)=O)C(=O)OC (stereo partly specified)	-12%[8.59 µM]	-11%[8.59 µM]
CCCCCCCCCCCCCCOc1ccc(C(=O)O)o1	?	0.56µM*
O=C(Nc1ccccc1)c1cc([N+](=O)[O-])ccc1Cl	?	-25%
Nc1ncnc2c1nc(Br)n2C1OC(CO)C(O)C1O (stereo unspecified)	-22%	?

Screens as filed in PubChem BioAssay.
